Each structure is given as a SMILES string. The whole screen tested about 1,400 compounds, of which about 350 (25%) were called active. Another 2% or so got no clear call; they are omitted. A selection follows. Results with a measured potency or affinity are listed apart. A number with no mark means an inactive call. The rule behind the calls is not given here.

The nature of the assay: inhibitors of Clostridioides difficile proliferation – 4-point retest, confirmation (AID 1224921).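 Note: plate controls were DMSO wells for no effect and levofloxacin 16 µg/mL wells for full effect.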 Particulars: Clostridioides difficile clinical isolate growth, OD600, 24 h, stronger effect = lower value; at 30 µM unless noted.
Take `CN(C)C(=O)c1ccc(-c2ccc([C@@H]3[C@@H](CO)N(C(=O)C4CCCCC4)[C@H]3C#N)cc2)cc1`: the max activity was -13.2% [at 0.5 µM].

Turning to `C[C@H]1CCCCO[C@@H](CN(C)C(=O)Nc2ccc(C(F)(F)F)cc2)[C@@H](C)CN([C@@H](C)CO)C(=O)c2cc(NS(=O)(=O)c3ccc(Cl)cc3)ccc2O1`, the max activity was 12.1%.

In the case of `C[C@H](CO)N1C[C@H](C)[C@H](CN(C)C(=O)Nc2ccc(C(F)(F)F)cc2)OCCCC[C@H](C)Oc2ccc(NS(=O)(=O)c3ccc(Cl)cc3)cc2C1=O`, the max activity is 14.5%.

As for `COc1ccc(NC(=O)Nc2cccc3c2O[C@H](CN(C)C(=O)NC2CCCCC2)[C@@H](C)CN([C@H](C)CO)C3=O)cc1`, the max activity was -16%.

As for `CO[C@H]1CN(C)C(=O)c2cc(NS(=O)(=O)c3ccc(Cl)cc3)ccc2OC[C@@H](C)N(C(=O)NC(C)C)C[C@@H]1C`, the max activity is 11.8%.

On to `C[C@H](O)C#Cc1ccc2c(c1)O[C@@H](CN(C)C(=O)c1ccccc1)[C@@H](C)CN([C@@H](C)CO)S2(=O)=O`, for which the max activity is -12.7%.

`C[C@H](CO)N1C[C@H](C)[C@@H](CN(C)Cc2ccccn2)Oc2cc(C3=CCCCC3)ccc2S1(=O)=O`: the max activity was 33.3%.

`C[C@@H]1CN([C@@H](C)CO)C(=O)Cc2cc(N(C)C)ccc2O[C@H]1CN(C)Cc1ccccc1`: the max activity is 9.89%.

`CO[C@@H]1CN(C)C(=O)c2cc(NC(=O)NC(C)C)ccc2OC[C@H](C)N(C)C[C@@H]1C`: the max activity is -5.88%.

For `CCS(=O)(=O)Nc1ccc2c(c1)OC[C@H](C)NC[C@@H](C)[C@@H](OC)CN(C)C2=O`, the max activity is 10.9%.

Turning to `CN(C)C(=O)c1ccc(-c2ccc([C@@H]3[C@@H](C#N)N(C(=O)C4CC4)[C@H]3CO)cc2)cc1`, the max activity is 19.6% [at 1.95 µM].

As to `O=C(Nc1cc(F)ccc1F)N[C@H]1CC[C@H](CC(=O)N2CCc3ccccc3C2)O[C@@H]1CO`, the max activity was -10.9% [at 8 µM].

Regarding `C[C@@H]1CN([C@@H](C)CO)C(=O)c2cc(NC(=O)CCCN(C)C)ccc2O[C@@H](C)CCCCO[C@@H]1CN(C)Cc1ccc(C(F)(F)F)cc1`, the max activity is -16.2% [at 1.95 µM].

For the compound `C[C@@H]1CN([C@@H](C)CO)C(=O)c2cc(NC(=O)Nc3ccc(C(F)(F)F)cc3)ccc2O[C@@H](C)CCCCO[C@@H]1CN(C)C`, the max activity is 6.76% [at 8 µM].

Regarding `C[C@H](CO)N1C[C@H](C)[C@@H](CN(C)Cc2ccc(C(F)(F)F)cc2)OCCCC[C@H](C)Oc2ccc(NC(=O)CCCN(C)C)cc2C1=O`, the max activity was 16.3%.

For the compound `C[C@@H]1CN([C@@H](C)CO)C(=O)c2cc(NC(=O)Nc3ccc(C(F)(F)F)cc3)ccc2O[C@@H](C)CCCCO[C@H]1CN(C)C`, the max activity is 31.7% [at 8 µM].

Values taken from PubChem BioAssay AID1224921 (Broad Institute, 2016).
